# Assay results reported in the OligoGym collection.
# Target: ODF3L1
# Experiment: pooled miR-30 sensor sort-seq; sequence = guide strand
# Settings: shRNA
# Note: reference of the scale not given here.
row,Sequence,sensor-assay potency score (higher = more potent)
1,TGTCATGATCTATGTAGCCCGT,-0.612
2,TCTGCTACTAGAAATCTTGGTC,0.655
3,TTGTGCACAGTGACCTGCTGGA,0.448
4,TTGAACATGGAGATGTCATGAT,0.585
5,TGATCTATGTAGCCCGTGCAGG,-1.19
6,ACATCCTCCTTGTAGAACCAGT,-1.04
7,TTGAGGTCCATCACTCTGTATG,-1.32
8,TAAGCTGGTGCCTTGAACATGG,0.328
9,TCCTTGTAGAACCAGTTCTTGT,-1.85
10,ATCTTCTCAAAGTAGTACTGGC,-0.892

# Target: ODF4
# Experiment: as above
# Settings: shRNA
row,Sequence,sensor-assay potency score (higher = more potent)
1,TTCTACTGAGCCGAAACTGCTG,-0.397
2,TAGCAAAGGATCGCGCAGGTGA,-0.209
3,TTGGTCTCTTTCTCCTTCTGAC,-0.95
4,TCTTCTACTGAGCCGAAACTGC,-1.39
5,TTCCAGGTCTCTGATGTTGGTC,-1.05
6,TTGAAGTAGCAAAGGATCGCGC,0.0925
7,TCTGTGATCGTCTGTGCCCTTG,-0.736
8,TCTACTGAGCCGAAACTGCTGC,0.472
9,TATAGGATAAGCACCAGCCAAC,-1.15
10,TCTCTTTCTCCTTCTGACCTGG,-0.166

# Target: OGDHL
# Experiment: as above
# Settings: shRNA
row,Sequence,sensor-assay potency score (higher = more potent)
1,TTGACCACGATCCAGTTGCAGT,-1.4
2,TTGAATCTACAGATAAGCGAGG,-0.941
3,TTCTACTTTGGTACACATGAGC,-0.678
4,TTGCTCATCTGCAGGAACCTTT,-0.719
5,TAAGCCTCCTCACAGATCCGGT,-0.839
6,TACATCTCCTCCATGTAACTGG,-0.405
7,TTCTTGGTCATGTCCGCACGGC,-0.866
8,TGGAGAACTGCATCACACCAGG,-1.03
9,TTCAGCACAGGCACCTGTCTGT,0.114
10,TTCATAGGCACACACGTCCTGC,-1.24
11,TACTTTGGTACACATGAGCTGT,-0.325
12,TTTGAATCTACAGATAAGCGAG,-0.201

# Target: OLFML2A
# Experiment: as above
# Settings: shRNA
row,Sequence,sensor-assay potency score (higher = more potent)
1,TTGTACATGTTACTCCAGCGGC,-0.677
2,TTGTAGTCGATCTGGGTGGTGT,-0.246
3,TACTTGATGATGTTCTTGGTGA,0.197
4,TAACTTTTAAAAATCAGCCTAT,-0.201
5,TTCAAACATACAGACATCCAGG,-0.00393
6,TTGTAGTAGGTGAAGCCCCGGA,-0.647
7,TAGCTTGTACATGTTACTCCAG,-0.555
8,TTATACTTGACTTTGTTCTAAA,-0.893
